Records with an inconclusive call do not appear. Activity calls are given as the source filed them. The call rests on the fitted dose curve; in most records, active means well fitted cell-killing curve with a large enough effect; inconclusive means small, poorly fitted or top-dose-only effect; inactive means flat fitted curve, though single readings scatter.
assay: Cellular viability qHTS for adrenocortical cancer (ACC) cell line SW-13 (AID 1963989); conditions: SW-13 ACC cells viability, CellTiter-Glo, 48 h; activity (max response): stronger effect = lower value; further: nearly all actives have a fitted effect of over 65% in size;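 on activity (max response): cells grown in serum-free medium with ITS supplement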
In short: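 IC50 and maximal-response values come from four-parameter logistic fits of titration data. SW-13 cells in serum-free medium received compounds (up to 46 uM final) for 48 h before CellTiter-Glo luminescence.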
On the % scale 0 is the no-effect control and ±100 the full control effect; potency means the concentration at half of the fitted maximal effect.

| SMILES | Potency | activity (max response) |
| --- | --- | --- |
| CO[C@]12CC[C@@]3(C[C@@H]1[C@](C)(O)C(C)(C)C)[C@@H]1Cc4ccc(O)c5c4[C@@]3(CCN1CC1CC1)[C@H]2O5 | 6.31 µM (active) | – |
| CN1C(=O)[C@@H](NC(=O)[C@H](CCC(F)(F)F)[C@H](CCC(F)(F)F)C(N)=O)N=C(c2ccccc2)c2ccccc21 | – | -2.32% (inactive) |
| CN1C2CCC(C)(C)C1CC(OC(=O)C(O)(c1cccs1)c1cccs1)C2 (centres undefined) | – | -3.56% (inactive) |
| CCN(CC)C(=O)N[C@@H]1C=C2c3cccc4[nH]cc(c34)C[C@@H]2N(C)C1 | – | 5.3% (inactive) |
| COc1cccc2c1C(=O)c1c(O)c3c(c(O)c1C2=O)C[C@@](O)(C(=O)CO)CC3OC1CC(N2CCOC(OC)C2)C(O)C(C)O1 (some centres undefined) | 0.1 µM (active) | – |
| CN1CCC(O)(c2ccc(F)cc2)C(C(=O)c2ccc(F)cc2)C1 (centres undefined) | – | 0.424% (inactive) |
| CCOC(=O)c1ncn2c1CN(C)C(=O)c1c(I)cccc1-2 | – | -2.47% (inactive) |
| CC(=O)[C@H]1CC[C@H]2[C@@H]3CC[C@H]4C[C@](C)(O)CC[C@]4(C)[C@H]3CC[C@]12C | – | 7.79% (inactive) |
| CCCC(C)C1(CC)C(=O)N=C(S)NC1=O (centres undefined) | – | -0.902% (inactive) |

Source: PubChem BioAssay (NCATS)
